{"source": "ChEMBL document CHEMBL1157539", "about": "“Thousands of chemical starting points for antimalarial lead identification” (Nature, 2010)"}
{"test_system": "Plasmodium falciparum", "assay": "GSK_TCMDC: Inhibition of Plasmodium falciparum 3D7 in whole red blood cells, using parasite LDH activity as an index of growth. Test compounds present at 2uM", "format": "functional", "units": {"Inhibition": "%"}}
{"molecule": "O=C(/C=C/c1ccc(-c2nc3ccc(Cl)cc3[nH]2)cc1)NC1CCN(Cc2ccccc2)CC1", "Inhibition": 100}
{"molecule": "CS(=O)(=O)CCNC(=O)c1ccc(-c2cc3c(Nc4ccc5c(cnn5Cc5ccccc5)c4)ncnc3cn2)o1.Cl", "Inhibition": 97}
{"molecule": "Cc1ccc(C(C)C)c(Oc2cnc(NC(CO)c3ccccc3)nc2N)c1", "note": "(stereo not given)", "Inhibition": 95}
{"molecule": "CC1CCCN(C(=O)c2cc(-c3ccccn3)nc3c(Cl)cccc23)C1", "note": "(stereo not given)", "Inhibition": 86}
{"molecule": "CN1c2ccc([N+](=O)[O-])cc2C(C)(C)C12C=Cc1cc(Br)cc([N+](=O)[O-])c1O2", "note": "(stereo not given)", "Inhibition": 100}
{"molecule": "COc1ccc2nccc(N3CCN(CCNCc4ccc5c(n4)NC(=O)CS5)CC3)c2c1.Cl", "Inhibition": 97}
{"molecule": "O=C(Nc1cccc(CN2CCCN(Cc3ccccc3)CC2)c1)c1ccc(-c2ccccc2)cc1.O=C(O)C(F)(F)F", "Inhibition": 85}
{"molecule": "O=C(Nc1ccc(Br)cc1)N(CCN1CCOCC1)CC(O)COc1ccc(Cl)c(F)c1.O=C(O)C(F)(F)F", "note": "(stereo not given)", "Inhibition": 98}
{"molecule": "COc1cc(C(=O)Nc2cccc(-c3nc4ccccc4[nH]3)c2)cc(OC)c1OC", "Inhibition": 99}
{"molecule": "CCN(CC)S(=O)(=O)n1ncc2c3c(N)nc(N)nc3ccc21.Cl", "Inhibition": 93}
{"molecule": "CN1CCN(c2ccnc3ccc(NC(=O)Nc4ccc5c(c4)CCC5=O)cc23)CC1", "Inhibition": 100}
{"molecule": "O=C(/C=C/c1ccc(Cl)c(Cl)c1)NCCCCCN1CCC(NC(=O)Nc2cc(F)ccc2F)CC1", "Inhibition": 98}
{"molecule": "Br.CCC1N=C(N)N=C(N)N1OCCCOc1c(Cl)cc(Cl)cc1Cl", "note": "(stereo not given)", "Inhibition": 95}
{"molecule": "CS(=O)(=O)c1ccc2nc(NC(=O)c3csnn3)sc2c1", "Inhibition": 90}
{"molecule": "COc1ccc(Cl)cc1N1CCN(CCCNC(=O)c2ccc(-c3nc4cc(Cl)c(F)cc4[nH]3)c(F)c2)CC1", "Inhibition": 100}
{"molecule": "CN(CCN(C)CC(O)c1ccc(Cl)c(Cl)c1)CC(O)c1ccc(Cl)c(Cl)c1.Cl", "note": "(stereo not given)", "Inhibition": 91}
{"molecule": "O=C(/C=C/c1ccc(Cl)cc1)NCCCCCN1CCC(C(=O)Nc2cccc(Cl)c2)CC1", "Inhibition": 97}
{"molecule": "N#Cc1ccc(N[C@@H](CC2CCCCC2)C(=O)N[C@@H]2CCCc3ccccc32)c2ccccc12.O=C(O)C(F)(F)F", "Inhibition": 99}
{"molecule": "COc1ccc(-c2ccc(NC(=O)c3ccc(Cl)cc3)cc2)cc1CN1CCCN(C)CC1.O=C(O)C(F)(F)F", "Inhibition": 93}
{"molecule": "Cl.O=c1cc(NCCCNCc2scc(I)c2I)[nH]c2ccccc12", "Inhibition": 100}
{"molecule": "NS(=O)(=O)c1cccc(Br)c1", "Inhibition": 98}
{"molecule": "CCOc1ccc(NC(=O)c2ccc(CN3CCCN(Cc4cccc(O)c4)CC3)cc2)cc1.O=C(O)C(F)(F)F", "Inhibition": 85}
{"molecule": "CNCCNCc1cccc(-c2ccc(-c3nc4ccccc4[nH]3)s2)c1.O=C(O)C(F)(F)F", "Inhibition": 99}
{"molecule": "CC(CO)(CO)NCc1cc2c3ccccc3c(CNC(C)(CO)CO)cc2c2ccccc12.CS(=O)(=O)O", "Inhibition": 96}
{"molecule": "CCOc1c(Br)cc(Br)cc1CNCCCCNc1nc2ccccc2[nH]1", "Inhibition": 100}
{"molecule": "CCN(CC)CCN(Cc1ccc(-c2ccc(Br)cc2)cc1)C(=O)Cn1c(CCc2cccc(F)c2F)nc(=O)c2ccccc21.O=C(O)C(O)C(O)C(=O)O", "Inhibition": 98}
{"molecule": "Cc1cnc(C(=O)Nc2ccc(-c3cccc(-c4nc5ccccc5[nH]4)c3)cc2)cn1", "Inhibition": 93}
{"molecule": "CS(=O)(=O)CCNCc1cccc(-c2cc3nccc(Nc4ccc(Oc5ccccc5)cc4)c3cc2Cl)c1", "Inhibition": 100}
{"molecule": "CCCCCC(=O)NCC(NCCCNc1cc(=O)c2ccccc2[nH]1)c1cc(Br)cc(Br)c1", "note": "(stereo not given)", "Inhibition": 96}
{"molecule": "CCN(CC)CCNc1c2ccc(Cl)cc2nc2ccc(OC)nc12.Cl", "Inhibition": 100}
{"molecule": "CCCCNCC(O)COc1ccccc1-c1ccc(N/N=C/c2cccc3ccccc23)nn1", "note": "(stereo not given)", "Inhibition": 99}
{"molecule": "Cc1cccc2nc(-c3cccc(-c4cccc(CNCCc5cccn5C)c4)c3)[nH]c12.O=C(O)C(F)(F)F", "Inhibition": 91}
{"molecule": "CN1CCN(CC(=O)Nc2ccc(-c3ccc(-c4nc5ccccc5[nH]4)s3)cc2)CC1", "Inhibition": 100}
{"molecule": "OC(c1ccc(Cl)cc1)(c1ccc(Cl)cc1)C(c1ccc(Cl)cc1)n1ccnc1", "note": "(stereo not given)", "Inhibition": 100}
{"molecule": "CCC(C)NC(=O)Nc1ccc(-c2cccc(-c3nc4ccccc4[nH]3)c2)cc1", "note": "(stereo not given)", "Inhibition": 94}
{"molecule": "O=C(NCCCCN1CCC(C(c2ccccc2)c2ccccc2)CC1)c1ccc(NC(=O)c2ccc(Cl)cc2)cc1", "Inhibition": 100}
{"molecule": "CC1(C)N=C(N)N=C(N)N1OCc1ccc2ccccc2c1", "Inhibition": 94}
{"molecule": "S=C(NN=Cc1ccccn1)NC1CC2C=CC1C2", "note": "(stereo not given)", "Inhibition": 99}
{"molecule": "Cc1[nH]c2ccc(-c3ccc(N(C)C)cc3)cc2c(=O)c1Cl", "Inhibition": 97}
{"molecule": "Cc1cccc2nc(-c3ccc(-c4ccc(CNCCCN5CCCC5=O)cc4)cc3)[nH]c12.O=C(O)C(F)(F)F", "Inhibition": 100}
{"test_system": "Plasmodium falciparum", "assay": "GSK_TCMDC: Inhibition of Plasmodium falciparum Dd2 in whole red blood cells, using parasite LDH activity as an index of growth. Test compounds present at 2uM", "format": "functional", "units": {"Inhibition": "%"}}
{"molecule": "O=C(/C=C/c1ccc(-c2nc3ccc(Cl)cc3[nH]2)cc1)NC1CCN(Cc2ccccc2)CC1", "Inhibition": 92}
{"molecule": "CS(=O)(=O)CCNC(=O)c1ccc(-c2cc3c(Nc4ccc5c(cnn5Cc5ccccc5)c4)ncnc3cn2)o1.Cl", "Inhibition": 46}
{"molecule": "Cc1ccc(C(C)C)c(Oc2cnc(NC(CO)c3ccccc3)nc2N)c1", "note": "(stereo not given)", "Inhibition": 0}
{"molecule": "CC1CCCN(C(=O)c2cc(-c3ccccn3)nc3c(Cl)cccc23)C1", "note": "(stereo not given)", "Inhibition": 9}
{"molecule": "CN1c2ccc([N+](=O)[O-])cc2C(C)(C)C12C=Cc1cc(Br)cc([N+](=O)[O-])c1O2", "note": "(stereo not given)", "Inhibition": 99}
{"molecule": "COc1ccc2nccc(N3CCN(CCNCc4ccc5c(n4)NC(=O)CS5)CC3)c2c1.Cl", "Inhibition": 23}
{"molecule": "O=C(Nc1cccc(CN2CCCN(Cc3ccccc3)CC2)c1)c1ccc(-c2ccccc2)cc1.O=C(O)C(F)(F)F", "Inhibition": 8}
{"molecule": "O=C(Nc1ccc(Br)cc1)N(CCN1CCOCC1)CC(O)COc1ccc(Cl)c(F)c1.O=C(O)C(F)(F)F", "note": "(stereo not given)", "Inhibition": 30}
{"molecule": "COc1cc(C(=O)Nc2cccc(-c3nc4ccccc4[nH]3)c2)cc(OC)c1OC", "Inhibition": 41}
{"molecule": "CCN(CC)S(=O)(=O)n1ncc2c3c(N)nc(N)nc3ccc21.Cl", "Inhibition": 16}
{"molecule": "CN1CCN(c2ccnc3ccc(NC(=O)Nc4ccc5c(c4)CCC5=O)cc23)CC1", "Inhibition": 67}
{"molecule": "O=C(/C=C/c1ccc(Cl)c(Cl)c1)NCCCCCN1CCC(NC(=O)Nc2cc(F)ccc2F)CC1", "Inhibition": 22}
{"molecule": "Br.CCC1N=C(N)N=C(N)N1OCCCOc1c(Cl)cc(Cl)cc1Cl", "note": "(stereo not given)", "Inhibition": 96}
{"molecule": "CS(=O)(=O)c1ccc2nc(NC(=O)c3csnn3)sc2c1", "Inhibition": 95}
{"molecule": "COc1ccc(Cl)cc1N1CCN(CCCNC(=O)c2ccc(-c3nc4cc(Cl)c(F)cc4[nH]3)c(F)c2)CC1", "Inhibition": 91}
{"molecule": "CN(CCN(C)CC(O)c1ccc(Cl)c(Cl)c1)CC(O)c1ccc(Cl)c(Cl)c1.Cl", "note": "(stereo not given)", "Inhibition": 73}
{"molecule": "O=C(/C=C/c1ccc(Cl)cc1)NCCCCCN1CCC(C(=O)Nc2cccc(Cl)c2)CC1", "Inhibition": 0}
{"molecule": "N#Cc1ccc(N[C@@H](CC2CCCCC2)C(=O)N[C@@H]2CCCc3ccccc32)c2ccccc12.O=C(O)C(F)(F)F", "Inhibition": 99}
{"molecule": "COc1ccc(-c2ccc(NC(=O)c3ccc(Cl)cc3)cc2)cc1CN1CCCN(C)CC1.O=C(O)C(F)(F)F", "Inhibition": 61}
{"molecule": "Cl.O=c1cc(NCCCNCc2scc(I)c2I)[nH]c2ccccc12", "Inhibition": 73}
{"molecule": "NS(=O)(=O)c1cccc(Br)c1", "Inhibition": 0}
{"molecule": "CCOc1ccc(NC(=O)c2ccc(CN3CCCN(Cc4cccc(O)c4)CC3)cc2)cc1.O=C(O)C(F)(F)F", "Inhibition": 9}
{"molecule": "CNCCNCc1cccc(-c2ccc(-c3nc4ccccc4[nH]3)s2)c1.O=C(O)C(F)(F)F", "Inhibition": 9}
{"molecule": "CC(CO)(CO)NCc1cc2c3ccccc3c(CNC(C)(CO)CO)cc2c2ccccc12.CS(=O)(=O)O", "Inhibition": 98}
{"molecule": "CCOc1c(Br)cc(Br)cc1CNCCCCNc1nc2ccccc2[nH]1", "Inhibition": 37}
{"molecule": "CCN(CC)CCN(Cc1ccc(-c2ccc(Br)cc2)cc1)C(=O)Cn1c(CCc2cccc(F)c2F)nc(=O)c2ccccc21.O=C(O)C(O)C(O)C(=O)O", "Inhibition": 74}
{"molecule": "Cc1cnc(C(=O)Nc2ccc(-c3cccc(-c4nc5ccccc5[nH]4)c3)cc2)cn1", "Inhibition": 8}
{"molecule": "CS(=O)(=O)CCNCc1cccc(-c2cc3nccc(Nc4ccc(Oc5ccccc5)cc4)c3cc2Cl)c1", "Inhibition": 82}
{"molecule": "CCCCCC(=O)NCC(NCCCNc1cc(=O)c2ccccc2[nH]1)c1cc(Br)cc(Br)c1", "note": "(stereo not given)", "Inhibition": 66}
{"molecule": "CCN(CC)CCNc1c2ccc(Cl)cc2nc2ccc(OC)nc12.Cl", "Inhibition": 99}
{"molecule": "CCCCNCC(O)COc1ccccc1-c1ccc(N/N=C/c2cccc3ccccc23)nn1", "note": "(stereo not given)", "Inhibition": 8}
{"molecule": "Cc1cccc2nc(-c3cccc(-c4cccc(CNCCc5cccn5C)c4)c3)[nH]c12.O=C(O)C(F)(F)F", "Inhibition": 49}
{"molecule": "CN1CCN(CC(=O)Nc2ccc(-c3ccc(-c4nc5ccccc5[nH]4)s3)cc2)CC1", "Inhibition": 49}
{"molecule": "OC(c1ccc(Cl)cc1)(c1ccc(Cl)cc1)C(c1ccc(Cl)cc1)n1ccnc1", "note": "(stereo not given)", "Inhibition": 100}
{"molecule": "CCC(C)NC(=O)Nc1ccc(-c2cccc(-c3nc4ccccc4[nH]3)c2)cc1", "note": "(stereo not given)", "Inhibition": 37}
{"molecule": "O=C(NCCCCN1CCC(C(c2ccccc2)c2ccccc2)CC1)c1ccc(NC(=O)c2ccc(Cl)cc2)cc1", "Inhibition": 47}
{"molecule": "CC1(C)N=C(N)N=C(N)N1OCc1ccc2ccccc2c1", "Inhibition": 97}
{"molecule": "S=C(NN=Cc1ccccn1)NC1CC2C=CC1C2", "note": "(stereo not given)", "Inhibition": 96}
{"molecule": "Cc1[nH]c2ccc(-c3ccc(N(C)C)cc3)cc2c(=O)c1Cl", "Inhibition": 96}
{"molecule": "Cc1cccc2nc(-c3ccc(-c4ccc(CNCCCN5CCCC5=O)cc4)cc3)[nH]c12.O=C(O)C(F)(F)F", "Inhibition": 47}
